Screening data (PubChem BioAssay)
Only a selection was taken, and hits are over-represented in it overall.
HT1080NT lethal = kills 2HG-producing HT-1080-NT fibrosarcoma cells; Potency, µM (doses to about 46.1 µM), for inactives: at the top dose activity, negative = less viability, most hits filed as cytotoxic; HT-1080-NT fibrosarcoma viability, CellTiter-Glo ATP luminescence, 48 h; 360,000 compounds, 1.6% hits;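 further: NT is the 2HG producing partner of a matched IDH1 knockdown line; potency means the concentration at half of the fitted maximal effect; 0% = DMSO-treated cells and -100% = media-only wells without cells; nearly all actives have a fitted effect of over 55% in size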
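A 48-hour cytotoxicity screen used HT-1080-NT cells plated 2 hours before compound delivery. ATP-based CellTiter-Glo luminescence measured viability, normalized to DMSO and no-cell controls.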
DT40 TDP1 no CPT = qHTS for Inhibitors of human tyrosyl-DNA phosphodiesterase 1 (TDP1): qHTS in cells in absence of CPT; DT40 Tdp1-/- hTDP1 cells, no CPT, ATP luminescence, 48 h; Potency, µM (titrated, usually from 46.2 µM), for inactives: at the top dose activity change, negative = growth inhibition, most hits filed as inhibitors; 420,000 compounds, 15% hits; further: potency means the concentration at half of the fitted maximal effect; nearly all actives have a fitted effect of over 55% in size
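Readout: luminescence from CellTiter-Glo after 30 min in the dark at RT. Cells: DT40 Tdp1-/- with stable hTDP1, 400/well. Exposure: compounds alone, ≥48 hr, 37 °C.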
HT1080 IDH1KD tx = HT-1080 IDH1 knockdown cell toxicity (counter line); Potency, µM (top dose mostly 46.1 µM), without a hit: top-dose activity, negative = toxicity, hits mostly cytotoxic; HT-1080 IDH1 knockdown viability, ATP luminescence, 48 h; AID 686971; 360,000 compounds, 2% hits;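 further: potency means the concentration at half of the fitted maximal effect; 0% = DMSO wells and -100% = cell-free medium wells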
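Assay cells: HT-1080 with IDH1 knockdown, 750 per well, RPMI/5% FBS. Exposure: 48 h at 37 °C following 2 h pre-incubation. Read: CellTiter-Glo luminescence; fitted concentration-response, curve class assigned.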
DT40 TDP1 CPT = growth inhibition of DT40 Tdp1-/-;hTDP1 cells with camptothecin (screen for TDP1 inhibitors) | 420,000 compounds, 12% hits | AID 686979 | Potency, µM (doses to about 46.2 µM), inactives show at the highest dose activity change, negative = growth inhibition, most hits filed as inhibitors | chicken DT40 Tdp1-/-;hTDP1 cells + 20 nM CPT, ATP luminescence, 48 h; further: potency means the concentration at half of the fitted maximal effect; nearly all actives have a fitted effect of over 55% in size
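Chicken DT40 Tdp1-/- cells complemented with human TDP1, 400 cells/well, exposed to compounds plus 20 nM camptothecin for at least 48 h at 37 C; viability read as ATP content by CellTiter-Glo luminescence.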
IL1B secr inh = inflammasome signaling inhibition, IL-1 beta readout; THP-1 LPS/ATP IL-1B secretion, AlphaLISA, 16 h; hits give low values; activity change, % at 57.5 µM; 360,000 compounds, 4.7% hits; in the data active means activity change below about -50%; inconclusive means mostly about -30% to -49%
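Secreted IL-1B measured by AlphaLISA bead assay after 16 h compound exposure of THP-1 cells; compounds (final up to 57.5 uM) added 1 h before LPS (250 ng/mL) and ATP (1.25 mM) stimulation; lower signal means less secretion.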
12-LOX inh = blocks human arachidonate 12S-lipoxygenase | P18054 | purified 12hLO, xylenol orange hydroperoxide absorbance | Potency, µM (series often up to 108 µM), for inactives: at the highest dose activity change, negative = inhibition, hits mostly inhibitors | 580,000 compounds, 1.1% hits | AID 1671190; further: potency means the concentration at half of the fitted maximal effect
Target sequence (P18054 whole entry, looked up): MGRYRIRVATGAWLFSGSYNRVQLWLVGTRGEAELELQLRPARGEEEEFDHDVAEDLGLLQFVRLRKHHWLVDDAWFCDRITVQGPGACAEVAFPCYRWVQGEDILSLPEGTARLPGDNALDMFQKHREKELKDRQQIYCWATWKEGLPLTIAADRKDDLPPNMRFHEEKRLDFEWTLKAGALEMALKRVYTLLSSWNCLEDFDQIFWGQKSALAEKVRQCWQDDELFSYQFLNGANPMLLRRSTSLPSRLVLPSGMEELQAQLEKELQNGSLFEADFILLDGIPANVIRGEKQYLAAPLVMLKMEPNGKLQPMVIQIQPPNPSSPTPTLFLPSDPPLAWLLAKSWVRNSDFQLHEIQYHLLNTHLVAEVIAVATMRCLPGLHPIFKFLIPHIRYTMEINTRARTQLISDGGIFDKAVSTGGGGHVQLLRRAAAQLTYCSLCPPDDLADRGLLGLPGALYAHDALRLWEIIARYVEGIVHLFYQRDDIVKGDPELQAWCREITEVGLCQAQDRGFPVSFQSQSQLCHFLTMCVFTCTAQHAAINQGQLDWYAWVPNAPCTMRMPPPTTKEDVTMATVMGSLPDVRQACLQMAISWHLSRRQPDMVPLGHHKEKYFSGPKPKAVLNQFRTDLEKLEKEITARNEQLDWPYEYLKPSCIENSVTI
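Hydroperoxide product was detected by ferrous iron/xylenol orange as the 573 to 405 nm absorbance ratio. Arachidonic acid at 40 uM (final) was turned over for 30 min at room temperature by 150 nM human 12hLO, pH 7.0 Hepes buffer, after 15 min compound preincubation.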
* hit, by the source's call; ? = inconclusive; nt = no result given; ! = not confirmed by another sample; [ ] = remark or other dose. Unless noted, the call rests on the fitted dose curve; in most records, active means well fitted curve in the direction sought with a large enough effect; inconclusive means small, poorly fitted or top-dose-only effect, or another doubt; inactive means no such curve, though single readings can be large; an effect the other way counts as inactive or inconclusive. Unless noted, on the % scale 0 is the no-effect control and ±100 the full control effect.

SMILES	HT1080NT lethal	DT40 TDP1 no CPT	HT1080 IDH1KD tx	DT40 TDP1 CPT	IL1B secr inh	12-LOX inh
CC1(C)CC(=O)c2sc(NC(=O)CN3CCCCC3)nc2C1	13.3%	-18.1%	16.5%	-5.0%	19.0	31.6µM*
CCOc1ccc(NC(=O)CN2CCCC2c2cccs2)cc1S(=O)(=O)N1CCCCC1 (stereo not given)	0.7%	14.6µM*	-3.0%	14.6µM*	-7.9	-11.1%
O=C(c1cc2ccccc2oc1=O)N(Cc1ccc2c(c1)OCO2)Cc1ccco1	-10.6%	9.2µM*	9.2%	?	-9.8	0.0%
COc1ccccc1C1CCN(c2cc(O)ccc2[N+](=O)[O-])CC1	?	?	?	-21.2%	-6.4	?
CCc1cccc(NC(=O)Cn2ncc3c([nH]c4ccc(C)cc43)c2=O)c1	nt	4.4%	nt	-1.3%	nt	-28.5%
Clc1ccc(Sc2cc(N3CCOCC3)nc(-c3ccccc3)n2)cc1	1.8%	29.1µM*	12.8%	?	0.0	6.0%
COC(=O)C(Cc1ccccc1)NC(=O)C(CC(C)C)NC(=O)OC(C)(C)C (stereo not given)	4.9%	-27.0%	13.9%	-0.2%	18.9	-0.1%
COc1cc(C(c2nnnn2C(C)(C)C)N2CCN(c3nc4ccccc4s3)CC2)ccc1O (stereo not given)	7.8%	11.6µM*	13.7%	14.6µM*	7.0	0.0%
COCCN1C(=O)N[C@@H](c2cccc(C(F)(F)F)c2)C(C(=O)OC)=C1C	-1.7%	-17.4%	1.8%	?	23.0	nt
Cc1cc(C(=O)NNc2ccc(F)cc2F)no1	3.66µM*	-17.7%	5.17µM*	-1.4%	-9.5	1.3%
Cc1ccccc1N(C(=O)c1snc(C(N)=O)c1N)C(C(=O)NC1CCCCC1)c1ccc(O)cc1 (stereo not given)	?	?	9.2µM*	?	-0.4	?
CCn1cc(S(=O)(=O)N2CCCCCCNC(=O)[C@@H]3CCC[C@@H]32)cn1	nt	nt	nt	nt	nt	23.7%
Cc1ccccc1C(=O)Nc1ccc(Br)c(C)n1	-1.5%	9.2µM*	0.5%	?	-2.9	0.0%
Cc1nn(-c2ccc(N3CCCC3)nn2)c(C)c1CCC(=O)Nc1ccc(F)c(Cl)c1	nt	25.9µM*	nt	18.4µM*	nt	-21.9%
CN(C)c1ccc(-c2ccnc3c2CC(C)(C(=O)Nc2ccccc2)O3)cc1 (stereo not given)	7.0%	-22.3%	17.3%	3.0%	-0.2	0.2%
Cc1cccc(C(=O)NCc2ccco2)c1C	nt	nt	nt	nt	nt	12.0%
CN1Cc2c(cc(N3CCOCC3)nc2-c2cccc(C(F)(F)F)c2)C1=O	nt	nt	nt	nt	nt	3.2%[176 µM]
Cc1ccc(C(C)(C)C)cc1S(=O)(=O)Nc1cccc(C(=O)N2CCN(c3ccccn3)CC2)c1	-22.5%	16.4µM*	-29.6%	29.1µM*	-9.1	-14.8%
COc1cc(C(=S)N2CCN(C(c3ccccc3)c3ccccc3)CC2)cc(OC)c1O	-16.7%	8.2µM*	-1.6%	14.6µM*	-50.0*	?
COc1ccc(NC(=O)N(C)[C@H]2C[C@H]3c4[nH]c5ccc(-c6cccc(C)c6)cc5c4CCN3C[C@H]2[C@H](C)O)cc1	23.1µM*	16.4µM*	?	?	-29.2	nt
CC1=CC23C(=O)C(C=C(CO)[C@@H](O)[C@]2(O)[C@H]1O)[C@H]1[C@@H](C[C@H]3C)C1(C)C (stereo not given in full)	nt	nt	nt	nt	nt	6.0%
COc1cccc(C(=O)NCC(=O)OCc2ccc(F)cc2Cl)c1	15.0%	-13.4%	14.6%	-6.6%	0.0	-3.3%
N#C/C(=C\c1cccc([N+](=O)[O-])c1)C(=O)NCc1ccc(Cl)cc1	?	11.6µM*	?	5.8µM*	-107.6*	?
O=C(OCC(=O)N1CCOCC1)c1ccccc1OCc1ccccc1	7.9%[9.24 µM]	0.4%	7.9%	-6.9%	-5.4	26.6%
O=c1cc(-c2ccc(O)cc2)oc2c(-c3c(O)cc(O)c4c(=O)cc(-c5ccc(O)cc5)oc34)c(O)cc(O)c12	-0.5%	-11.4%	9.6%	16.7%	5.4	25.8%
O=C(Nc1cc(F)c(F)c(F)c1)N1CCC(n2cnnc2C2CC2)C1 (stereo not given)	nt	nt	nt	nt	nt	30.9%
Cc1cccc(-c2ocnc2C(=O)Nc2ccccc2NC(=O)c2ccccn2)c1	18.4µM*	0.291µM*	?	0.92µM*	?	30.7%
CC(=O)Nc1cc(-c2ccc(F)cc2)cn2c(-c3ccc(F)c(Cl)c3)cnc12	?	23.1µM*	?	?	-12.8	?
